Bioassay records from PubChem BioAssay.
Pf Dd2 inh: inhibitors of Plasmodium falciparum Dd2 growth | 4.3% of 120,000 active | Potency, µM (top dose mostly 28.9 µM), usual class: inhibitors | P. falciparum Dd2 growth, SYBR Green, 72 h; active = well fitted inhibition curve with a large enough effect; also: nearly all actives have a fitted effect of over 65% in size
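Infected erythrocytes (Dd2, 0.3% parasitemia, 2.5% hematocrit final) are added to compound in RPMI-1640/Albumax II medium, grown 72 h at 37C in low oxygen, then lysed with saponin/Triton-X containing SYBR Green and read by fluorescence.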
Hits are given with their value; ! = a repeat was not active; [ ] = remark or other dose. Shown is part of a subset that was picked to be rich in hits.

What do the screens show for `CN1C(=O)[C@@H]2C[C@@H](CN2Cc2ccccc2)Oc2ccccc21`?
Pf Dd2 inh: inactive

What do the screens show for `CC1(C(=O)NCCCN2CCc3ccccc3C2)CCCCC(=O)N1` (configuration not stated)?
Pf Dd2 inh: inactive

What do the screens show for `O=C(NC(C(=O)N1CCCCC1)C1CCN(C(=O)c2ccccc2)CC1)c1ccccc1Cl` (configuration not stated)?
Pf Dd2 inh: inactive

What do the screens show for `COc1cccc2c1OCCCN(C(=O)CC1COCCN1)C2` (configuration not stated)?
Pf Dd2 inh: inactive

How did CN(C)c1cccc(Oc2nnnn2[C@H]2CO[C@H]3[C@@H]2OC[C@@H]3NC(=S)Nc2cccc(C#N)c2)c1 do in these assays?
Pf Dd2 inh: inactive

Results for CCc1ccc(CN2C[C@@H]3C(=O)N(CCOC)C(=O)[C@@H]3C2)cc1 ?
Pf Dd2 inh: inactive

How did COc1ccc(C(=O)NC2CCN(c3cc(-c4ccc(Cl)cc4)[nH]n3)C2)cc1F (configuration not stated) do in these assays?
Pf Dd2 inh: inactive

What do the screens show for `Cc1cnc(-c2cccnc2)n1C1CCCN(CC2CCCCC2)C1` (configuration not stated)?
Pf Dd2 inh: 11µM

How did COCc1cc(C[C@@H]2CC[C@H](O)[C@@H](CNC(=O)Nc3ccccc3)O2)no1 do in these assays?
Pf Dd2 inh: inactive

What do the screens show for `O=C(c1ccc2c(c1)N(Cc1cccc(Cl)c1)C(=O)c1ccccc1S2(=O)=O)N1CCCC1`?
Pf Dd2 inh: inactive

Results for O=C(Cc1cccc(F)c1)N1CCN(c2cc(-c3cccs3)[nH]n2)CC1 ?
Pf Dd2 inh: inactive

Results for CCCCc1cc(C[C@H]2CNCC[C@H]2CC(=O)NCc2ccccc2)no1 ?
Pf Dd2 inh: inactive

How did COc1ccccc1N1CCN([C@H]2[C@@H]3OC[C@@H](O3)[C@@H](NCc3ccc(N(C)C)cc3)[C@@H]2O)CC1 do in these assays?
Pf Dd2 inh: inactive

Results for Cc1cccc(N2Cc3c(NCc4ccc5c(c4)OCO5)ncnc3N(C)CC2=O)c1 ?
Pf Dd2 inh: inactive

How did CC(=O)N1Cc2ccccc2OC2(CCN(C(=O)CN(C)C)CC2)C1 do in these assays?
Pf Dd2 inh: inactive

How did CSc1ccc(-c2ccc3c(c2)C(=O)N2CCN(C(=O)CCC(=O)O)C[C@@H]2C(=O)N3)cc1 do in these assays?
Pf Dd2 inh: inactive

Results for CC(C)NC(=O)C1CN(c2ccccc2)C(=O)N1 (configuration not stated) ?
Pf Dd2 inh: inactive

What do the screens show for `Cc1ccc(CN2C(=O)COC[C@H]2C(=O)NCc2cccc(F)c2)cc1`?
Pf Dd2 inh: inactive

Results for CCc1cccc(C)c1NC(=O)C1CCN(S(=O)(=O)c2cccc3nonc23)CC1 ?
Pf Dd2 inh: inactive

How did COCCN1C(=O)[C@@H]2C[C@@H](CN2Cc2ccc(C(F)(F)F)cc2)Oc2ccccc21 do in these assays?
Pf Dd2 inh: 14µM

What do the screens show for `COc1cc(C2c3c(oc4cc(C)c(C)cc4c3=O)C(=O)N2CCCN2CCOCC2)ccc1O` (configuration not stated)?
Pf Dd2 inh: inactive

Results for COc1ccccc1CCC(=O)NCc1nnc2ccc(-c3ccc(C)c(C)c3)nn12 ?
Pf Dd2 inh: inactive

What do the screens show for `CC1CCCN(C(=O)Cn2ccn3nc(-c4ccc(F)cc4)c(CO)c3c2=O)C1` (configuration not stated)?
Pf Dd2 inh: inactive

What do the screens show for `Cn1cc([C@@H](NC(=O)c2ccccc2N2CCCC2)C2CC(O)C2)cn1` (some centres not stated)?
Pf Dd2 inh: inactive

Results for CC(=O)Nc1ccc(CN(CCN2CCCCC2)CC2CCCN(C3CCCC3)C2)cc1 (configuration not stated) ?
Pf Dd2 inh: inactive

Results for O=C1C[C@@H]2CCN(C(=O)COc3ccccc3)C[C@@H]2CCN1CCN1CCOCC1 ?
Pf Dd2 inh: inactive

What do the screens show for `CCCN1CCCn2nc(CNC(=O)Nc3ccccc3SC)cc2C1`?
Pf Dd2 inh: inactive

Results for COc1ccccc1NC(=O)N(Cc1ccc2c(c1)OCO2)C1CCN(Cc2ccccc2)CC1 ?
Pf Dd2 inh: 11.2µM

What do the screens show for `Cc1csc(NC(=O)c2cnc3c(c2)N(C(=O)Cc2ccc(C(C)C)cc2)CCC3)n1`?
Pf Dd2 inh: 7.08µM

What do the screens show for `O=S(=O)(c1ccc2nc(Nc3cccc(F)c3)ccc2c1)N1CCCC1`?
Pf Dd2 inh: inactive

What do the screens show for `Oc1ccc(-c2nc(C3CC3)nc3c2CN(Cc2ccccc2C(F)(F)F)CC3)cc1`?
Pf Dd2 inh: 2.5µM!

How did O=C1CC(c2ccccc2)N(C(=O)C2CC2)CCCN(C(=O)c2n[nH]c3ccccc23)CCN1 (configuration not stated) do in these assays?
Pf Dd2 inh: inactive

Results for CC(=O)NC[C@H]1CCN(S(=O)(=O)c2ccc(C#N)cc2)C[C@H]1N(C)C ?
Pf Dd2 inh: inactive

What do the screens show for `O=C(CC1CCCN(c2cnn(CC3CC3)c(=O)c2)C1)NCc1cccs1` (configuration not stated)?
Pf Dd2 inh: inactive

What do the screens show for `O=C(NCc1ccco1)c1ccc2c(c1)N(Cc1ccc(Cl)cc1)C(=O)c1ccccc1S2`?
Pf Dd2 inh: inactive

How did Cn1ncc(N2CCCC(CC(=O)NC3CC3)C2)cc1=O (configuration not stated) do in these assays?
Pf Dd2 inh: inactive

What do the screens show for `Cc1cnc(CC2CCCN(C(=O)c3cccnc3)C2)n1Cc1ccc(F)cc1` (configuration not stated)?
Pf Dd2 inh: inactive

Results for O=C1[C@@H]2C[C@@H](CN2C2CCOCC2)Oc2ccccc2N1Cc1ccccn1 ?
Pf Dd2 inh: inactive

How did Cc1ccsc1C(=O)N1CCCC(c2noc(COc3ccccc3)n2)C1 (configuration not stated) do in these assays?
Pf Dd2 inh: inactive

Results for O=C(CSc1nc2ccccc2c2nc(-c3ccccc3)nn12)Nc1ccc(Br)cc1 ?
Pf Dd2 inh: inactive

Results for CCN1CCCC2(Cc3ccccc3CN(C(=O)C(C)C)C2)C1 (configuration not stated) ?
Pf Dd2 inh: 11.2µM

How did Clc1ccc(CN2CCc3nc(Nc4ccc5c(c4)OCCO5)ncc3C2)cc1 do in these assays?
Pf Dd2 inh: inactive

What do the screens show for `O=C(CCc1c[nH]c2ccccc12)Nc1cccc(-c2nnc3n2CCCC3)c1`?
Pf Dd2 inh: 3.16µM

How did CN(Cc1ccccc1)Cc1cn(C[C@H]2O[C@@H](CC(=O)NCc3ccc(F)cc3)[C@H](O)[C@@H]2O)nn1 do in these assays?
Pf Dd2 inh: inactive

How did COCC(=O)Nc1ccc(-c2noc([C@@H]3CCCN3Cc3ccc(S(C)(=O)=O)cc3)n2)cn1 do in these assays?
Pf Dd2 inh: inactive

How did COCCNC(=O)CCCN1C(=O)COc2ccc(C(=O)COc3c(C)ccc(C)c3C)cc21 do in these assays?
Pf Dd2 inh: 10µM

Results for CCc1cc(=O)n(CC(=O)Nc2ccc3c(c2)OCO3)c(-c2cccc(F)c2)n1 ?
Pf Dd2 inh: inactive

How did CC(=O)N1CCC(NC[C@H]2COCc3nc4ccccc4n32)CC1 do in these assays?
Pf Dd2 inh: inactive

What do the screens show for `CCCCN(C)CCCNC(=O)Cn1ncc2c3ccccc3n(Cc3ccccc3F)c2c1=O`?
Pf Dd2 inh: 5.62µM

How did O=S(=O)(NCCn1cc(-c2cncnc2)nn1)c1ccc(Cl)cc1 do in these assays?
Pf Dd2 inh: inactive

How did O=C(c1c(F)cccc1F)N1CCC(OC2CCN(Cc3ccccc3)CC2)CC1 do in these assays?
Pf Dd2 inh: 11µM

Results for Cc1ccc(-c2cn3c(n2)CO[C@@H](CNC(=O)NCc2ccccc2)C3)cc1 ?
Pf Dd2 inh: inactive
